# Data reported in ChEMBL document CHEMBL3988442, “University of Dundee, Small-Polar-MMV Screening Library” (2021).
# The campaign covered roughly 48,000 compounds. About 13,000 (27%) showed an effect of 50% or more. The list shows a part of the results.
# System: Wolbachia pipientis
# Test: Anti-Wolbachia Cell-Based Screen
# Format: functional
# Parameters: scale not given: in the data most compounds retested in dose-response had high values
# Details: 5 µM
row,Compound,Percent Effect
1,Cc1nccn1C1CCCN(C(=O)c2ccc(-n3cccn3)nc2)C1 (centres undefined),122%
2,CCc1nc(CN2CCCC(NCCn3cncn3)C2)no1 (centres undefined),25.84%
3,CC(C)(C)NS(=O)(=O)c1cc(NC(=O)C2CC2)ccc1F,-6.714%
4,COCCN1C[C@@H](C)[C@@]2(COCCN(C(=O)c3cccc(C)n3)C2)C1.O=C(O)C(F)(F)F.O=C(O)C(F)(F)F,-4.007%
5,Cc1nc([C@@H]2C[C@H]3CN(Cc4ccc5c(c4)OCO5)C[C@H]3O2)no1,-16.45%
6,Cc1cnc(N2CC[C@@H]3CN(CCC(C)C)S(=O)(=O)[C@@H]3CC2)nc1,7.109%
7,Cc1nn(C)c2nc(N(C)CCN(C)C3CCCC3)sc12,-5.269%
8,Cc1ccc(CN2CCc3ncnc(-c4ccncc4)c3CC2)o1.O=C(O)C(F)(F)F.O=C(O)C(F)(F)F,96.83%
9,O=C(c1ccncc1)N1Cc2ccccc2OC2(CCOCC2)C1,-8.514%
10,CN(C)C(=O)C1CCCN1c1ncnc2ccsc12 (centres undefined),11.36%
11,Cc1cnc(C(=O)N2CCCCC2c2nc(C)cs2)cn1 (centres undefined),81.82%
12,COCC1CN(Cc2ccccn2)Cc2cn(C)nc21.O=C(O)C(F)(F)F.O=C(O)C(F)(F)F.O=C(O)C(F)(F)F (centres undefined),-7.522%
13,O=C(c1cocn1)N1C[C@@H]2COC[C@]2(COc2cccnc2)C1,92.15%
14,O=C(Nc1ccc(N2CCCCC2)cn1)C1CCCN1C(=O)C1CC1 (centres undefined),5.13%
15,Cc1cc(C[C@@H]2CCC[C@H]2NCc2cc(C)c(O)c(C)c2)on1.O=C(O)CC(O)(CC(=O)O)C(=O)O,-7.471%
16,CCOCCNC(=O)C(CCSC)NC(=O)c1ccc2ccccc2n1 (centres undefined),5.309%
17,Cc1cnn(C2CN(Cc3nnc(Cc4ccccc4)o3)C2)c1,-8.725%
18,Cc1ccc(-c2nnc(C3CCCN3S(=O)(=O)c3cnn(C)c3C)o2)s1 (centres undefined),112%
19,CC(C(=O)NCCOc1cccc(Cl)c1)n1cncn1 (centres undefined),-0.6619%
20,Cc1cc(C)n(CCCN(C)C(=O)CN2CC3(CCNCC3)OC2=O)n1,-7.554%
21,CCn1nc(C)cc1C(=O)N1CCOc2ccc(OC)cc21,4.6%
22,COCc1noc(Cn2ccc3ccccc3c2=O)n1,-17.57%
23,CCc1n[nH]c(C2CN(C(=O)c3cscn3)CCO2)n1 (centres undefined),131.5%

row,Compound,Percent Effect
1,CNc1cc(C2CCCN2C(=O)c2ccc3oc(=O)n(C)c3c2)ccn1 (centres undefined),-0.2257%
2,Cc1nc(CN2CCCN(CCOc3cccc(C#N)c3)CC2)no1,11.38%
3,c1ccc(-c2cc(NCCCC3CCOC3)n3nccc3n2)cc1 (centres undefined),-17.54%
4,Cn1cc(CN2CCCC(c3nc(O)cc(-c4cccs4)n3)C2)cn1 (centres undefined),121.4%
5,Cc1ccc(C)c(-n2ccc3nc(N4CCCC4)ncc3c2=O)c1,-2.601%
6,O=S(=O)(C1CC1)N1CCC2(COCc3cnc(-c4cccnc4)nc32)C1 (centres undefined),112.6%
7,CSc1ncccc1C(=O)N(C)C(C)Cc1ccccn1 (centres undefined),1.339%
8,CC(=O)N1CCN(C(=O)CNc2cccc(OC(F)F)c2C)CC1,-4.859%
9,CCc1nc(C2CCCN2CC(=O)Nc2c(C)n[nH]c2C)no1 (centres undefined),6.679%
10,CCc1nnc2n1CCN(CCS(=O)(=O)c1ccccc1)C2,5.511%
11,CCc1ccc(C(C)NC(=O)c2ccc(CS(C)(=O)=O)o2)cc1 (centres undefined),-17.56%
12,CC(=O)N1CCCc2cc(Nc3nccn(C)c3=O)ccc21,8.205%
13,Cc1ccoc1C(=O)NC1CCN(C(=O)Nc2ccccn2)CC1,143.8%
14,COc1ccc([C@@H]2CN(C(=O)CCCc3cn[nH]c3)C[C@H]2N(C)C)cc1,-10.76%
15,Cn1cnnc1CCNC(=O)c1ccccc1OC1CCC1,-17.05%
16,Cc1cc(C2CCCN(C(=O)COc3ccccc3F)C2)n[nH]1 (centres undefined),-9.054%
17,COc1ccccc1S(=O)(=O)N1CC(N(C)C)Cc2ccccc21 (centres undefined),4.709%
18,Cc1csc(CNC(=O)N(C)Cc2nnc3n2CCC3)n1,-16.98%
19,FC(F)(F)CCc1ccnc(N[C@H]2CC[C@H](n3cnnc3)CC2)n1,-3.85%
20,CCOCC1CN(C(=O)c2ccsc2)Cc2nn(C)cc21 (centres undefined),-7.597%
21,CCCC(=O)N(CCN1CCOCC1)c1nc2c(OC)ccc(C)c2s1.Cl,15.71%
22,Cc1nc(CN2CCCC(N(C)Cc3nnc(C4CC4)o3)C2)no1 (centres undefined),6.77%
23,CC(Nc1ncnc2c1CCNC2)c1ccc2c(c1)CCCC2 (centres undefined),-81.25%

row,Compound,Percent Effect
1,CSc1nnc(CC2CCN(C(=O)COc3cccnc3)CC2)n1C,8.261%
2,Cc1cc(NC(=O)CN2CCn3c(nnc3-c3ccccc3)C2)no1,6.417%
3,CCc1cc(N2C[C@H](C3CC3)[C@@H](N)C2)nc(N2CCCC2)n1,13.06%
4,COc1ccc(C2=CNC(C(F)(F)F)=CC2N)cc1 (centres undefined),99.44%
5,Cc1nc2ccccc2nc1CN1CCCCC1Cn1cccn1 (centres undefined),-6.205%
6,Cc1c[nH]c(CN2CCOC(c3ccc(Cl)cc3)C2)c(C)c1=O (centres undefined),100.9%
7,CC(C)Nc1nc2c(cc1C(=O)NCC1CC1)CCN(CC1CC1)CC2.O=C(O)C(F)(F)F.O=C(O)C(F)(F)F,-7.491%
8,CCOc1ncccc1-c1cc2c(cc1C(N)=O)OCO2,2.212%
9,O=C(c1cc(C2CC2)[nH]n1)N1CCN(Cc2ccsc2)CC1,-9.211%
10,O=C1NCCCC12CCN(c1nc3c(c(C(F)(F)F)n1)CCCC3)C2 (centres undefined),-1.844%
11,Cc1cc(C)n(CCCC(=O)N2CC[C@H]3NCCC[C@]3(CO)C2)n1,-1.122%
12,O=C(CC1CCC2(CC1)CCN(Cc1nccs1)CC2)N1CC=CC1,106.8%
13,COCCNC(=O)Cn1c(-c2ccc(Cl)cc2)nc(C)c(CCO)c1=O,140%
14,CS(=O)(=O)NCCC(=O)N1Cc2cnc(-c3ccccc3)nc2C1,16.59%
15,CC(C)N1CCC(C(=O)N(C)C(C)c2ccon2)CC1 (centres undefined),-1.072%
16,CCc1ccc(CN2CCCC(CO)(CCOC)C2)cc1 (centres undefined),-6.434%
17,Cc1cc(N2CCC(c3nccn3Cc3cscn3)CC2)ccn1,-23.28%
18,Cn1ccnc1C1CCN(C(=O)COCC(F)(F)C(F)F)CC1,-2.138%
19,O=c1[nH]ccc2cc(-c3cc(O)cc(CCC4CCCCN4)c3)ccc12 (centres undefined),-30.56%
20,c1ccc(Cc2noc(CN3CCCC(Cn4cncn4)C3)n2)cc1 (centres undefined),97.1%
21,CC(=O)N[C@@H]1CN(C(=O)c2cc(C)oc2C)C[C@H]1c1ccc(C)o1,-1.342%
22,COc1ccc(CN(Cc2cncn2C)CC2CCCO2)cc1.O=C(O)CC(O)(CC(=O)O)C(=O)O (centres undefined),108.8%
23,CC(=O)N1CCO[C@@H]2CN(C(=O)NCc3ccccc3)CC[C@@H]2C1,88.95%
